Data as given in PubChem BioAssay (NCATS).
Records with an inconclusive call do not appear. Entries that show only a call come without a potency. Values without a mark were called inactive. Active and inactive are the calls of the source. The call rests on the fitted dose curve; in most records, active means well fitted curve in the direction sought with a large enough effect; inconclusive means small, poorly fitted or top-dose-only effect, or another doubt; inactive means no such curve, though single readings can be large; an effect the other way counts as inactive or inconclusive.

Assays:
[1] = test system: Zika virus NS2B-NS3 protease; experiment: Primary screen GU AMC qHTS for Zika virus inhibitors (AID 1347154); further: nearly all actives have a fitted effect of over 70% in size; further: potency means the concentration at half of the fitted maximal effect
Method in brief: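 Unlinked Zika NS2B hydrophilic domain/NS3 protease domain noncovalent complex (25 nM final) in 10 mM Tris-HCl pH 8.0, 0.01% Tween 20, with AMC peptide substrate. Fluorescence (ex 340, em 450 nm) change over 15 min, room temperature; percent inhibition fitted to 4-parameter Hill equation.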

[2] = Confirmatory screen GU Rhodamine qHTS for Zika virus inhibitors qHTS (AID 1347157); further: potency means the concentration at half of the fitted maximal effect; nearly all actives have a fitted effect of over 70% in size
Method in brief: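 Percent inhibition derives from the 15-min fluorescence change (ex 480, em 540 nm), normalized to no-enzyme and no-inhibitor wells. Reactions contained 25 nM NS2B-NS3 complex and 1.5 microM substrate in 10 mM Tris-HCl pH 8.0.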

[3] = ZIKV-mCherry secondary qHTS for Zika virus inhibitors (AID 1347158); further: top concentration of the series differs between compounds
Method in brief: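 After overnight seeding at 37 °C, Vero cells receive compound and then ZIKV-mCherry (MOI 1). Following 48-72 h infection, cells are fixed, counterstained with Hoechst, and imaged; percent infected cells is derived from an mCherry intensity cut-off of 450 RFU.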

[4] = test system: Zika virus NS2B-NS3 protease (linked construct); experiment: 384 well plate NINDS Rhodamine confirmatory qHTS for Zika virus inhibitors (AID 1347164);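 further: fluorescence from protease cleavage of Ac-LKRR-rhodamine 110 substrate; potency means the concentration at half of the fitted maximal effect; nearly all actives have a fitted effect of over 65% in size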
Method in brief: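 Enzyme (final 5/30/60 nM) + cpd (DMSO), ~15 min; add Ac-LKRR-Rd 10 microM final; 25 min RT, dark; FI ex 485/em 538; normalized to no-enzyme, no-inhibitor ctrls; aprotinin intraplate ctrl.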

[5] = target: Lysine-specific demethylase 5B (Homo sapiens) (UniProt Q9UGL1); experiment: Optimization screen for KDM5B Histone Demethylases FDH coupled qHTS against the LOPAC library (AID 1347166); details: KDM5B demethylation, FDH-coupled NADH fluorescence (FDH is formaldehyde dehydrogenase); at 57.5 µM (top of the series)
Lysine-specific demethylase 5B (Homo sapiens), sequence (Q9UGL1 whole entry, looked up): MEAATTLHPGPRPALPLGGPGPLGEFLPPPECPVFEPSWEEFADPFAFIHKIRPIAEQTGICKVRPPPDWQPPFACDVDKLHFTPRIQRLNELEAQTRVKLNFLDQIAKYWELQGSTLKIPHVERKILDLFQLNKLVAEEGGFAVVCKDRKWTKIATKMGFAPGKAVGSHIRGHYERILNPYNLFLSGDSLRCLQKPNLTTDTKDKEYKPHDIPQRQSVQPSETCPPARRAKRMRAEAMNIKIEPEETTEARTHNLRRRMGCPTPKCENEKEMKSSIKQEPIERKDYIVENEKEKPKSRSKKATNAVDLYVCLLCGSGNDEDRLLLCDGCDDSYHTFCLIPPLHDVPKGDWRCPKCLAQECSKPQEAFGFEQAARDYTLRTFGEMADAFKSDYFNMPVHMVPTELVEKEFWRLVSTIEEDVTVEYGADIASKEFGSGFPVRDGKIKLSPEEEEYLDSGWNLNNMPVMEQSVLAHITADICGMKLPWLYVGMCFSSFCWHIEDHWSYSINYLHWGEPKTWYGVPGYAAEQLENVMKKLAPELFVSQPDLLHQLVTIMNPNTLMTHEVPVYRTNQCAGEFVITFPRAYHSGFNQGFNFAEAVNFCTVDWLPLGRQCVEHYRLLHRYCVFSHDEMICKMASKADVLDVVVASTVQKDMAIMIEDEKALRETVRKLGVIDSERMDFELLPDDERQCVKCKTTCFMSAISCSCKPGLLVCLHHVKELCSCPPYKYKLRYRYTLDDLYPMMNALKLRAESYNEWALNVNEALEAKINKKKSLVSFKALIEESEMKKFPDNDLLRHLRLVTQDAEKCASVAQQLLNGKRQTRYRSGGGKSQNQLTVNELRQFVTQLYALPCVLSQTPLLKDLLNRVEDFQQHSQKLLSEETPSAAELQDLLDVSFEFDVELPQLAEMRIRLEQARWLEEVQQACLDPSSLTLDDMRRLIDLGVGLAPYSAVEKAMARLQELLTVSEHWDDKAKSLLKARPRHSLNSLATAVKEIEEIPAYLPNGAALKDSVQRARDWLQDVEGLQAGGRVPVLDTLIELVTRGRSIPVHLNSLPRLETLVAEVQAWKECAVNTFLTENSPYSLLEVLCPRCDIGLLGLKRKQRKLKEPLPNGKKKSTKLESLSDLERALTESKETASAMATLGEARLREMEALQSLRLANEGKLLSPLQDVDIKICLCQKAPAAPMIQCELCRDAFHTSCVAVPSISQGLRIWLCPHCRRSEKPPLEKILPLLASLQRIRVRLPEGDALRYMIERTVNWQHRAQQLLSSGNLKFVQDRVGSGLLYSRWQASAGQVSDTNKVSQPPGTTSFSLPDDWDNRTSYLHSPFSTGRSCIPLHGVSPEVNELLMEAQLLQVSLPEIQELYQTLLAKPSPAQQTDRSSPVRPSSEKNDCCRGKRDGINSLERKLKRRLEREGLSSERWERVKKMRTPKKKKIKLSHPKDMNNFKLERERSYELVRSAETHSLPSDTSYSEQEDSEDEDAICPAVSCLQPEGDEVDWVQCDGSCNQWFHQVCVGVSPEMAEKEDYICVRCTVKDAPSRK
Method in brief: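 KDM5BDeltaAP (200nM final) preincubated 10 min with compound, then 12.5uM H3K4Me3, 25uM a-ketoglutarate, ascorbate, Fe(II), NAD+ and FDH added; 50mM HEPES pH 7.5, 0.01% Tween-20. NADH fluorescence (340/450 nm) change over 30 min, room temperature.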

[6] = Confirmatory screen NINDS Rhodamine qHTS for Zika virus inhibitors (AID 1347161); further: nearly all actives have a fitted effect of over 60% in size; further: potency means the concentration at half of the fitted maximal effect
Method in brief: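 Enzyme (25 nM, linked NS2B-NS3) was preincubated 15 min with compound in 10 mM Tris-HCl pH 8.0, 0.01% Tween 20. Rhodamine110 substrate (1.5 microM) was then added and fluorescence read at start and after 15 min.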

[7] = Vero cells viability qHTS for Zika virus inhibitors (AID 1347167)
Method in brief: (§1)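 Counter-screen for cytotoxicity of hits from NS2B-NS3 protease qHTS. Overnight-attached cells (2.5 x 10^5 cells/mL, DMEM/4% FBS) were dosed in titration, incubated 24 to 48 hours, then assayed by CellTiter Glo.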

[8] = HepG2 cells viability qHTS for Zika virus inhibitors (AID 1347168)
Method in brief: as §1

For `Cc1nc(N=Nc2ccc(S(=O)(=O)O)cc2S(=O)(=O)O)c(COP(=O)(O)O)c(C=O)c1O`, the Potency [1] was “inactive”, the Potency [2] was 7.94 µM (active) and the Potency [3] was “inactive”. The Potency [4] was 3.98 µM (active) and the activity, negative = inhibition [5] was -11.6%.

With `CCCn1c(=O)c(C)cn2nc(N)nc12` the Potency [1] was 26.7 µM (active).

In the case of `NC[C@@H]1O[C@H](c2ccccc2)Cc2c1ccc(O)c2O`, the Potency [1] is reported as “inactive”.

In the case of `CC(=O)N[C@@H](Cc1c[nH]c2ccccc12)C(=O)OCc1cc(C(F)(F)F)cc(C(F)(F)F)c1`, the Potency [1] is reported as “inactive” and the activity, negative = inhibition [5] is reported as -9.61%.

For `CC1CCN(CC[C@H]2CCCN2S(=O)(=O)c2cccc(O)c2)CC1`, the Potency [1] was “inactive” and the activity, negative = inhibition [5] was 1.65%.

With `O=S(=O)(c1cccc2c(Cl)cccc12)N1CCCNCC1` the Potency [1] was “inactive”.

With `NCCS(=O)O` the Potency [1] was “inactive”.

For `O=C1Nc2ccc(I)cc2/C1=C/c1cc(Br)c(O)c(Br)c1`, the Potency [1] was “inactive”, the Potency [4] was 2.51 µM (active) and the activity, negative = inhibition [5] was -25%.

With `c1ccc2nc(C3=NCCN3)ccc2c1` the Potency [1] was “inactive”.

With `CC(C)(C)c1cc(/C=C(\C#N)C(N)=S)cc(C(C)(C)C)c1O` the Potency [1] was “inactive”.

For `N[C@H](C(=O)O)[C@H](O)C(=O)O`, the Potency [1] was “inactive” and the activity, negative = inhibition [5] was -0.47%.

For `COc1ccccc1N1CCN(CCCNc2c(C)c(=O)n(C)c(=O)n2C)CC1`, the Potency [1] was “inactive”, the Potency [6] was “inactive” and the activity, negative = inhibition [5] was -1.72%. The Potency [7] was “inactive” and the outcome [8] was “inactive”.

With `NC1(C(=O)O)CCc2cc(C(=O)O)ccc21` (stereo not drawn) the Potency [1] was “inactive”.

For `O=c1[nH]c2ccccc2c2ccccc12`, the Potency [1] was “inactive”.

With `CC(=O)NNC(=O)N1Cc2ccccc2Oc2ccc(Cl)cc21` the Potency [1] was “inactive”.

In the case of `S=C(S)N1CCCC1`, the Potency [1] is reported as “inactive”.

With `O=C(O)c1ccccc1Nc1cccc(OCc2ccc3ccccc3n2)c1` the Potency [1] was “inactive”, the Potency [6] was 3.49 µM (active) and the Potency [4] was 63.1 µM (active). The Potency [7] was “inactive” and the outcome [8] was “inactive”.

For `COc1ccccc1N1CCN(CCCCN2C(=O)c3ccccc3C2=O)CC1`, the Potency [1] was “inactive” and the activity, negative = inhibition [5] was -4.4%.

For `O=c1ccn([C@@H]2O[C@H](COP(=O)(O)OP(=O)(O)O)[C@@H](O)[C@H]2O)c(=O)[nH]1`, the Potency [1] was “inactive” and the activity, negative = inhibition [5] was -0.701%.

In the case of `CC(C)NCC(O)COc1ccc(CC(N)=O)cc1` (stereo not drawn), the Potency [1] is reported as “inactive” and the activity, negative = inhibition [5] is reported as -1.35%.

For `COc1ccc(NC(=O)c2ccc(-c3ccc(-c4noc(C)n4)cc3C)cc2)cc1N1CCN(C)CC1`, the Potency [1] was “inactive” and the activity, negative = inhibition [5] was -1.51%.

For `CC(C)(C)NCC(O)COc1cccc2[nH]c(=O)[nH]c12` (stereo not drawn), the Potency [1] was “inactive” and the activity, negative = inhibition [5] was -6.87%.

For `O=C(O)c1ccccc1Nc1ccccc1`, the Potency [1] was “inactive” and the activity, negative = inhibition [5] was -9.73%.

For `CC(C)NC[C@H](O)COc1cccc2ccccc12`, the Potency [1] was “inactive” and the activity, negative = inhibition [5] was -12%.
